High-throughput results as filed in PubChem BioAssay.
Epigenetic reg: regulators of epigenetic silencing causing reporter derepression in mouse cells; murine LDR cells, GFP reporter derepression, 30 h; Potency, µM (highest dose often 53.9 µM), inactives show at the highest dose GFP activation, hits mostly activators; actives 0.2% (n = 280,000); AID 1865; also: % of control where 0% means no effect; nearly all actives have a fitted effect of over 60% in size
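GFP-positive cell count by laser-scanning cytometry (objects 20–120 um) after 30 h, 37 C compound exposure of murine LDR cells; reporter is CMV-GFP integrated at a silenced locus, inducible by HDAC or DNMT inhibitors.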
ClpP mod: qHTS Assay for Activators of ClpP. ATP-dependent Clp protease proteolytic subunit (Bacillus subtilis (strain 168)), P80244. purified B. subtilis ClpP, FRET peptide cleavage, 20 min. Potency, µM (top dose mostly 57.5 µM), for the others: top-dose activity change, negative = active. actives 1.9% (n = 340,000). AID 651965, 2013; active = well fitted falling curve with a large enough effect; inconclusive = small, poorly fitted or top-dose-only effect; inactive = no such curve, though single readings can be large or run the other way; also: the source files actives as falling curves though it sought activators and does not explain the sign; nearly all actives have a fitted effect of over 65% in size
Target sequence (P80244 whole entry, looked up): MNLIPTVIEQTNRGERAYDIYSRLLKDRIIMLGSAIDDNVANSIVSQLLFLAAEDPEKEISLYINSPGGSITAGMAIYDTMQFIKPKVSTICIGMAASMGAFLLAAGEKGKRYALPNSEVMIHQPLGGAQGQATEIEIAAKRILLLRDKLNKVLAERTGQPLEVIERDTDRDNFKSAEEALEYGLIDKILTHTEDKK
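Purified B. subtilis ClpP, 10 microg/mL final in Tris/HCl pH8 with KCl, BSA, glycerol and Tween-20, cleaved an Abz/nitrotyrosine-quenched decapeptide. Fluorescence (ex 320, em 430) was read at 0 and 20 min at room temperature. Delta was normalized to 5.8 microM ADEP and DMSO/no-enzyme controls.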
Sfp inh: blocks B. subtilis Sfp PPTase activity; Q9F4F7; Biochemical Sfp PPTase activity, qHTS; Potency, µM, for inactives: largest response in the series, negative = inhibition, most hits filed as inhibitors; actives 3.5% (n = 310,000); AID 1490;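 also: the enzyme is Sfp with the accession as filed and its product quenches rhodamine fluorescence; 0% = enzyme reaction without inhibitor and -100% = no enzyme wells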
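Compounds were incubated with enzyme (final 15 nM) for 15 min at room temperature before substrate addition started the reaction. Fluorescence at 525 nm excitation, 598 nm emission was recorded immediately and after 30 minutes.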
VP16 counter: Gal4-VP16 reporter inhibition counter-screen; Drosophila S2 Gal4-VP16 UAS-luciferase, luminescence, 20 h; actives 3.5% (n = 310,000); Potency, µM (titrated, usually from 53.6 µM), for inactives: at the highest dose activity, negative = inhibition, usual class: inhibitors;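 also: Gal4-VP16 expression switched on by copper sulfate through the metallothionein promoter; % is scaled to controls: 0 for no effect and ±100 for the full control effect; nearly all actives have a fitted effect of over 50% in size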
RORgamma inh: blocks mouse ROR gamma transcriptional activity; P51450; Drosophila S2 Gal4-RORgamma UAS-luciferase reporter, 20 h; Potency, µM (doses to about 53.6 µM), for the others: top-dose activity change, negative = inhibition, most hits filed as inhibitors; actives 5.4% (n = 310,000); AID 2551; also: % is scaled to controls: 0 for no effect and ±100 for the full control effect; nearly all actives have a fitted effect of over 60% in size
Target sequence (P51450 whole entry, looked up, the tested form may be a part): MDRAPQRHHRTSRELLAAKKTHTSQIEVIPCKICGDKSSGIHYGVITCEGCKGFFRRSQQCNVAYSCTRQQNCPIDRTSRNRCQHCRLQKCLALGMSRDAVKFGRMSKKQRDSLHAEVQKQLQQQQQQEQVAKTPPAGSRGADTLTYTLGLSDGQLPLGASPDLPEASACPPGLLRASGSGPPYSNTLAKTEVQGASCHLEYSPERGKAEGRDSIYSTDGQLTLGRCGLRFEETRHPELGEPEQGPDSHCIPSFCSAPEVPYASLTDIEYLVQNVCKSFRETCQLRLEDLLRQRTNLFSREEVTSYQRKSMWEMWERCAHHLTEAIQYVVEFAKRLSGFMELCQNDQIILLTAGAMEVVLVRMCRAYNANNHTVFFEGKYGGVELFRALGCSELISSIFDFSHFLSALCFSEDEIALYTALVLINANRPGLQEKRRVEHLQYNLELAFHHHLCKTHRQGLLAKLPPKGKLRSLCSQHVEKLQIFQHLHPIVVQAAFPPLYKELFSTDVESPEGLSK
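Drosophila Schneider cells stably carrying a metallothionein-driven Gal4 DBD–ROR gamma fusion and a UAS-Photinus luciferase reporter were exposed to compound for 1 hr, then induced with copper sulfate (700 uM final) for 20 hr at ambient temperature before luminescence reading.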
PINK1 expr mod: modulators of PINK1 expression | Potency, µM (series often up to 76.6 µM), for inactives: top-dose activation (PINK1 increase), actives largely listed as activators | actives 0.2% (n = 410,000) | AID 624263 | PINK1 immunofluorescence, high-content cytometry, 24 h; active = well fitted activation curve with a large enough effect; inconclusive = small, poorly fitted or top-dose-only effect; cell line not stated here; also: % of control where 0% means no effect; nearly all actives have a fitted effect of over 65% in size
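Stable cell line, 250 cells/well, 12 h attachment; compounds pinned at 5 concentrations, 24 h; CCCP control. Fixed with nuclear dye, primary antibodies 12 h at 10 degrees C, secondary plus cell stain; laser-scanning cytometer read.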
The depositor's hits bear a star; ? = inconclusive; . = no result shown; [ ] = another dose, or the depositor's remark. In the library only some 8.1% were active in any assay of this set; here they are far more common. Unless noted, calls follow the shape of the dose curve; as a rule, active = well fitted curve in the direction sought with a large enough effect; inconclusive = small, poorly fitted or top-dose-only effect, or another doubt; inactive = no such curve, though single readings can be large; an effect the other way counts as inactive or inconclusive. Potency is read from the fitted curve at half-maximal effect.

SMILES	Epigenetic reg	ClpP mod	Sfp inh	VP16 counter	RORgamma inh	PINK1 expr mod
COc1ccc(/C(C)=N/NC(=S)NCCc2ccccc2)cc1	?	.	10%	1.1µM*	0.28µM*	0%
Cc1ccc(S(=O)(=O)N2CCCCC2)cc1C(=O)N1CCN(c2ccccn2)CC1	-8%	28µM*	11%	-11%	0%	-1%
O=C(NCc1ccc(C(F)(F)F)cc1)c1ccc(-c2ccc(F)c(F)c2)c2ccoc12	.	28µM*	.	.	.	2%
O=C1C2=CC[C@H]3C(=O)N(c4cccc(Oc5ccccc5)c4)C(=O)[C@@H]3[C@@H]2[C@H](O)[C@@H]2O[C@H]12	?	.	-10%	?	2.2µM*	.
Cc1ccc(C)c(-c2nnc(NC(=O)COc3ccccc3)o2)c1	.	-1%	.	.	.	2%
CC(NC(=O)c1ccco1)c1nnc2n1CCN(Cc1ccc(Cl)cc1)CC2 (stereo not drawn)	.	.	.	.	.	0%
CCCCOc1ccccc1NC(=O)c1ccco1	6%	13µM*	-2%	-10%	33%	-2%
S=C(NCc1ccc(Cl)c(Cl)c1)NCc1ccco1	.	0%	8%	?	?	5%
O=C(Nc1nc(-c2ccco2)cs1)c1ccccc1	7%	-1%	?	10%	43%	1%
CC(=O)c1c(N2CCCC2)[nH]c(-c2ccccc2)nc1=S	2%	1%	-6%	7.9µM*	5.6µM*	?
CN(C)c1ccc(NC(=O)N2CCOCC2)cc1	-1%	-2%	40µM*	-5%	-6%	-1%
Cc1nc(S/C(=C/c2ccc(-c3ccc(C(=O)O)cc3)o2)C(=O)O)n[nH]1	1%	-10%	14µM*	-7%	-13%	0%
Cc1nnc(SCC(=O)N2CC(=O)Nc3ccccc32)n1Cc1ccccc1	0%	0%	2%	-8%	14%	-2%
OC1=C(O)c2nc3cc(C(F)(F)F)ccc3nc21	2%	.	50µM*	-1%	11%	1%
COc1ccccc1-n1c(-c2ccccc2)c[nH]c1=S	0%	-3%	10µM*	?	2.8µM*	5%
Nc1nc(CN2CCN(C(c3ccccc3)c3ccccc3)CC2)nc(Nc2ccccc2)n1	7%	2%	-7%	?	3.2µM*	18%
Cc1ccc(C(=O)Oc2oc(-c3ccco3)nc2C=Nc2ccccc2)cc1	-2%	.	45µM*	-21%	0%	.
C#CCOCCOCCOCCNc1nc(N2CCN(C(=O)[C@H](Cc3ccc(O)cc3)n3cc([C@@H](N)C(C)CC)nn3)CC2)nc(N2CCN(C(=O)[C@H](Cc3cc4ccccc4[nH]3)n3cc([C@@H](N)Cc4ccc(O)cc4)nn3)CC2)n1 (stereo partly drawn)	7%	.	56µM*	-11%	1%	.
CC1(C)CC(NC(=S)NC2CC2)CC(C)(C)N1	0%	35µM*	12%	-19%	-3%	0%
CSc1ccc2[nH]c(=O)cc(C)c2c1	-6%	35µM*	11%	-13%	-24%	-1%
Cc1ccc(S(=O)(=O)/N=C2/NC(=O)/C(=C/c3ccc(Br)o3)S2)cc1	-1%	-8%	3%	-9%	21%	-2%
Cc1c(C(=O)N2CCCC2)sc2ncnc(NCCCN3CCOCC3)c12	.	.	.	.	.	2%
Cc1ccc(CN=Cc2[nH]c3ccc(Br)c(Cl)c3c2O)cc1	0%	-1%	?	?	13µM*	11µM*
N#Cc1ccccc1/C=N/Nc1nc(-c2ccccc2)c2cc(Br)ccc2n1	1%	-1%	-9%	-25%	11µM*	2%
CCOC(=O)c1ccccc1NC(=O)CCc1nc(-c2ccc(C)cc2)no1	4%	?	.	.	.	0%
SMILES	Epigenetic reg	ClpP mod	Sfp inh	VP16 counter	RORgamma inh	PINK1 expr mod
COc1ccc(CC(=O)NC2CC(=O)N(c3cccc(F)c3)C2)cc1OC (stereo not drawn)	8%	-2%	.	.	.	0%
CCc1ccc(NC(=O)Cn2c(=O)n(CCc3ccccc3)c(=O)c3sc4ccccc4c32)cc1	-3%	-14%	.	.	.	0%
Cc1ccc(/C=c2/sc3n(c2=O)CCCN=3)o1	-1%	-5%	20µM*	?	7.1µM*	0%
CCOC(=O)c1c(N)sc(C(=O)Nc2ccccc2)c1C	2%	-6%	20µM*	?	?	0%
O=C(O)CSc1cccc[n+]1[O-]	-1%	0%	9%	10%	-14%	-1%
CCOC(=O)c1nnc(-c2ccccc2)nc1NC	0%	-1%	13%	-10%	12%	-3%
O=C(c1ccccc1)C(I)(I)N1CCOCC1	.	-4%	.	.	.	1%
CCOC(=O)c1cc(S(=O)(=O)NCc2ccc(OC)cc2)[nH]n1	-2%	-3%	.	.	.	-2%
COc1cc(/C=C2/S/C(=N/S(=O)(=O)c3ccccc3)NC2=O)c([N+](=O)[O-])cc1OC	1%	0%	79µM*	1%	-3%	3%
CC(=O)Nc1ccc(NS(=O)(=O)c2c(C)nc3sccn3c2=O)cc1	0%	1%	.	.	.	2%
O=C(NC(=S)Nc1ccc2c(c1)OCO2)c1ccc(Cl)cc1	2%	-2%	?	5.6µM*	5µM*	19%
O=C(Oc1ccc(C(=S)N2CCOCC2)cc1Br)c1ccccc1F	1%	-12%	22µM*	-6%	2%	3%
O=C(Nc1ccc(N2CCOCC2)cc1)Nc1ccc2nc(-c3ccco3)c(-c3ccco3)nc2c1	-1%	1%	10µM*	?	?	?
COc1ccc(C)cc1NC(=O)CCC(=O)Nc1ccc2nc(N3CCN(C)CC3)cc(C)c2c1	1%	28µM*	14%	-14%	5%	-30%[38.3 µM]
CCOC(=O)N1CCc2c(sc(NCc3sccc3C)c2C(=O)Nc2ccccc2OCC)C1	1%	1%	.	.	.	5%
COc1ccc(Cn2c(CO)cnc2SCC(=O)NCc2ccco2)cc1	-2%	-1%	.	.	.	-5%
O=C(CSc1nc2ccc(N3CCOCC3)cc2c(=O)n1CCc1ccccc1)NCC1CCCO1 (stereo not drawn)	2%	-20%	-8%	13µM*	5.6µM*	1%
CCOCCOC(=O)C1=C(C)N(C)C(=O)NC1c1ccccc1Cl (stereo not drawn)	-1%	-4%	6%	2%	-15%	0%
C=CCNC(=O)C1CCN(c2nc(C)cc(-c3ccccc3)n2)CC1	0%	25µM*	-3%	-2%	20%	23%[38.3 µM]
COC(=O)c1cc(NC(=O)c2cccc(C(F)(F)F)c2)c(=O)oc1C	-4%	.	?	-12%	16%	6%
O=c1cc(/C=C/c2ccc([N+](=O)[O-])cc2)c2ccccc2[nH]1	.	-1%	.	.	.	.
O=C(CSC1CCCCC1)Nc1nccs1	1%	1%	8%	8%	-27%	-1%
